Where a name gives a salt, the structure may show the parent alone. ± gives the standard deviation of the averaged measurements.
What follows are compounds tested on Danio rerio Tg(wt1b:EGFP) embryo, pronephros (assay: glomerular width (mean of left and right), fold change vs DMSO control; higher = wider glomerulus). Settings: 25 µM; exposure: 24-48 hpf.
Method in brief: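 Dechorionated Tg(wt1b:EGFP) zebrafish embryos were kept from 24 to 48 hpf at 28.5°C in HEPES-buffered E3 containing 0.003% PTU, 0.5% DMSO and 25 μM compound. The pronephroi were then imaged from the dorsal side in agarose-filled 96-well plates at 470 nm with 10 z-slices, and 16 reference points were placed by hand on maximum projections in Fiji so that a macro could calculate distances and angles. Values lying more than 2 SD from the mean of a feature were discarded. Every feature is given as a fold change against the mean of DMSO-treated embryos from the same day.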

| Compound | glomerular width |
| --- | --- |
| O=C(O)Cc1sc(-c2ccccc2)nc1-c1ccc(Cl)cc1 [Fentiazac] | 0.503 ± 0.018 |
| CCC1(c2ccccc2)NC(=O)N(C)C1=O (stereo not given) [Mephenytoin] | 0.9232 ± 0.0066 |
| O=C1c2ccccc2C(=O)C1c1ccccc1 [Phenindione] | 1.07 ± 0.052 |
| COc1cc(C(=O)OCCCN2CCCN(CCCOC(=O)c3cc(OC)c(OC)c(OC)c3)CC2)cc(OC)c1OC [Dilazep dihydrochloride] | 0.986 ± 0.055 |
| CC=CC1=C(C(=O)O)N2C(=O)[C@@H](NC(=O)[C@H](N)c3ccc(O)cc3)[C@H]2SC1 [Cefprozil] | 1.086 ± 0.0056 |
| CCOc1ccccc1OCC1CNCCO1 (stereo not given) [Viloxazine hydrochloride] | 0.9002 ± 0.0018 |
| CC(N/C(=N\C#N)Nc1ccncc1)C(C)(C)C (stereo not given) [Pinacidil] | 1.05 ± 0.1 |
| C#C[C@]1(O)CC[C@H]2[C@@H]3CCC4=CC(=O)CC[C@@H]4[C@H]3CC[C@@]21CC [Norgestrel-(-)-D] | 1.016 ± 0.0075 |
| Oc1c(I)cc(Cl)c2cccnc12 [Clioquinol] | 0.626 ± 0.024 |
| N[C@@H](C(=O)N[C@@H]1C(=O)N2C(C(=O)O)=C(Cl)CS[C@H]12)c1ccccc1 [Cefaclor hydrate] | 0.95 ± 0.093 |
| CC1(C)S[C@@H]2[C@H](NC(=O)[C@H](N)c3ccccc3)C(=O)N2[C@H]1C(=O)O [Ampicillin trihydrate] | 1.03 ± 0.016 |
| Nc1ccc(S(=O)(=O)Nc2ccc(Cl)nn2)cc1 [Sulfachloropyridazine] | 0.973 ± 0.029 |
| Cc1nccn1CC1CCc2c(c3ccccc3n2C)C1=O (stereo not given) [Ondansetron Hydrochloride] | 1.011 ± 0.01 |
| CO/N=C(\C(=O)N[C@@H]1C(=O)N2C(C(=O)OC(C)OC(C)=O)=C(COC(N)=O)CS[C@H]12)c1ccco1 (stereo not given in full) [Cefuroxime axetil] | 1.02 ± 0.023 |
| CCCNC(C)(C)COC(=O)c1ccccc1 [Meprylcaine hydrochloride] | 0.936 ± 0.03 |
| NC(=O)N/N=C/c1ccc([N+](=O)[O-])o1 [Nitrofural] | 1.02 ± 0.047 |
| CS(=O)(=O)c1ccc([C@@H](O)[C@@H](CF)NC(=O)C(Cl)Cl)cc1 [Florfenicol] | 1.01 ± 0.083 |
| CC1COc2c(N3CCN(C)CC3)c(F)cc3c(=O)c(C(=O)O)cn1c23 (stereo not given) [Ofloxacin] | 1.043 ± 0.0041 |
| CCCC(C(=O)OCCN(CC)CC)(c1ccccc1)c1ccccc1 [Proadifen hydrochloride] | 1.09 ± 0.071 |
| C[C@]12C=CC(=O)C=C1CC[C@@H]1[C@@H]2[C@@H](O)C[C@@]2(C)[C@H]1CC[C@]2(O)C(=O)CO [Prednisolone] | 1.22 ± 0.043 |

| Compound | glomerular width |
| --- | --- |
| Nc1nc(F)nc2c1ncn2[C@@H]1O[C@H](CO)[C@@H](O)[C@@H]1O [Fludarabine] | 0.997 ± 0.061 |
| CN1CCN2c3ncccc3Cc3ccccc3C2C1 (stereo not given) [Mirtazapine] | 0.98 ± 0.037 |
| O=P(O)(O)C(O)(Cc1cccnc1)P(=O)(O)O [Risedronic acid monohydrate] | 1.04 ± 0.032 |
| CCN1CCCC1CNC(=O)c1cc(S(N)(=O)=O)ccc1OC (stereo not given) [Sulpiride] | 1.02 ± 0.023 |
| CCN1CCN(c2cc3c(cc2F)c(=O)c(C(=O)O)cn3C2CC2)CC1 [Enrofloxacin] | 1.07 ± 0.12 |
| COc1cc2c(cc1OC)C(=O)C(CC1CCN(Cc3ccccc3)CC1)C2 (stereo not given) [Donepezil hydrochloride] | 1.13 ± 0.082 |
| CN1CCN(C2=Nc3ccccc3Oc3ccc(Cl)cc32)CC1 [Loxapine succinate] | 0.974 ± 0.014 |
| CO/N=C(\C(=O)N[C@@H]1C(=O)N2C(C(=O)O)=C(COC(N)=O)CS[C@H]12)c1ccco1 [Cefuroxime sodium salt] | 0.997 ± 0.025 |
| CC(C)/N=c1\cc2n(-c3ccc(Cl)cc3)c3ccccc3nc-2cc1Nc1ccc(Cl)cc1 [Clofazimine] | 1.06 ± 0.056 |
| CCC1=C(C)CN(C(=O)NCCc2ccc(S(=O)(=O)NC(=O)N[C@H]3CC[C@H](C)CC3)cc2)C1=O [Glimepiride] | 1.02 ± 0.06 |
| N=C(N)NC(=O)Cc1c(Cl)cccc1Cl [Guanfacine hydrochloride] | 1.08 ± 0.1 |
| CC[N+](CC)(CC)CCC(O)(c1ccccc1)C1CCCCC1 (stereo not given) [Tridihexethyl chloride] | 0.925 ± 0.012 |
| CC[N+](CC)(CC(=O)Nc1c(C)cccc1C)Cc1ccccc1 [Denatonium benzoate] | 0.844 ± 0.018 |
| CCCCCCC[N+](CC)(CC)CCCCc1ccc(Cl)cc1 [Clofilium tosylate] | 1.04 ± 0.059 |
| CN[C@H](CC(C)C)C(=O)N[C@H]1C(=O)N[C@@H](CC(N)=O)C(=O)N[C@H]2C(=O)N[C@H]3C(=O)N[C@H](C(=O)N[C@H](C(=O)O)c4cc(O)cc(O)c4-c4cc3ccc4O)[C@H](O)c3ccc(c(Cl)c3)Oc3cc2cc(c3O[C@@H]2O[C@H](CO)[C@@H](O)[C@H](O)[C@H]2O[C@H]2C[C@](C)(N)[C@H](O)[C@H](C)O2)Oc2ccc(cc2Cl)[C@H]1O [Vancomycin hydrochloride] | 0.978 ± 0.033 |
| C[C@H]1C[C@H]2[C@@H]3CCC4=CC(=O)C=C[C@]4(C)[C@@]3(F)[C@@H](O)C[C@]2(C)[C@@]1(O)C(=O)CO [Betamethasone] | 1.17 ± 0.088 |
| CN1CCN(CC(=O)N2c3ccccc3C(=O)Nc3cccnc32)CC1 [Pirenzepine dihydrochloride] | 0.9891 ± 0.0015 |
| C[C@@H]1NC(=O)NC1=O [Methylhydantoin-5-(L)] | 0.967 ± 0.048 |
| COc1cc(C)nc(-n2nc(C)cc2OC)n1 [Epirizole] | 0.957 ± 0.021 |
| CCOCCn1c(N2CCCN(C)CC2)nc2ccccc21 [Emedastine] | 0.979 ± 0.051 |
